# Data published in the supplement of paper PMC10849652.
# About 7,900 targets were measured; listed, in parts, are those with a hit and a random draw of the rest. About 0.6% of all pairs of compound and target were hits.
# Compound: CN1CCc2c(c3ccccc3n2Cc2ccc(C(=O)NO)cc2)C1 [Tubastatin A]
# Assay: log2 fold change, soluble protein after heating vs DMSO (PISA); higher = thermal stabilisation; K562 cells, 10 uM, 30 min; active = over 0.2 and 3.5 SD of the protein, either way, in both replicates (recomputed)
# Procedure, shortened: (§1)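 For each measurement, 10 μM compound was applied for 30 min to K562 cells at 2×10^6 cells/mL. Aliquots were heated for 3 min across 48°C-58°C, pooled, and extracted in PBS with 0.5% NP-40 at 4°C; the supernatant after 21,000xg for 90 min was soluble protein. This was quantified by TMTpro 16plex LC-MS/MS with channel sums equalised, and thermal stability was reported relative to control samples from duplicates, on a log2 fold-change scale.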
# Chain of UniProt Q8N357 (Q8N357 whole entry, looked up): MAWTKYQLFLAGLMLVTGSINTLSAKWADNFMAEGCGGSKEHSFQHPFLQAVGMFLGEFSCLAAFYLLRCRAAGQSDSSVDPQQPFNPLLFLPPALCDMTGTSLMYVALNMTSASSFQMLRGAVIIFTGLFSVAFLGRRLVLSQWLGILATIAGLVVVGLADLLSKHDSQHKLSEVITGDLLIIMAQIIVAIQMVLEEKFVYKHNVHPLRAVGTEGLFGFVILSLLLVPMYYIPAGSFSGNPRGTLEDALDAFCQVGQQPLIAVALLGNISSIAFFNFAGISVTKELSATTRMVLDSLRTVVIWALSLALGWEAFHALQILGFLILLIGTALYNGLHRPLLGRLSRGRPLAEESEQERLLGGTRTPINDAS
# Chain of UniProt P55061 (P55061 whole entry, looked up): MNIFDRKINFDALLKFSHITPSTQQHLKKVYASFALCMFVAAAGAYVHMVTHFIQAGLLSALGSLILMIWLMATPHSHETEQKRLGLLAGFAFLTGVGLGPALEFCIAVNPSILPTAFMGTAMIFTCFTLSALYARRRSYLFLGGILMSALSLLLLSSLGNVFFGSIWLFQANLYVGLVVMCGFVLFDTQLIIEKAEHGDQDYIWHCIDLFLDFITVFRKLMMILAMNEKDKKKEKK
# Chain of UniProt Q9Y6I9 (Q9Y6I9 whole entry, looked up): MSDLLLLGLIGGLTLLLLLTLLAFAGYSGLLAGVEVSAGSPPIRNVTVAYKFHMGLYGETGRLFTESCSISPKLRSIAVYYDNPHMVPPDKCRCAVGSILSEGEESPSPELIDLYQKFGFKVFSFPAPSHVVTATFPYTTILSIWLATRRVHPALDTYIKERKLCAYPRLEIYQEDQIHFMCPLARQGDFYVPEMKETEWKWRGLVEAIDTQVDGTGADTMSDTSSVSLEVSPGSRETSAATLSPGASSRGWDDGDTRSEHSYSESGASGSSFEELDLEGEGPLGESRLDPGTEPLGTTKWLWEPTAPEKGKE
# Chain of UniProt Q6ZRS2 (Q6ZRS2 whole entry, looked up): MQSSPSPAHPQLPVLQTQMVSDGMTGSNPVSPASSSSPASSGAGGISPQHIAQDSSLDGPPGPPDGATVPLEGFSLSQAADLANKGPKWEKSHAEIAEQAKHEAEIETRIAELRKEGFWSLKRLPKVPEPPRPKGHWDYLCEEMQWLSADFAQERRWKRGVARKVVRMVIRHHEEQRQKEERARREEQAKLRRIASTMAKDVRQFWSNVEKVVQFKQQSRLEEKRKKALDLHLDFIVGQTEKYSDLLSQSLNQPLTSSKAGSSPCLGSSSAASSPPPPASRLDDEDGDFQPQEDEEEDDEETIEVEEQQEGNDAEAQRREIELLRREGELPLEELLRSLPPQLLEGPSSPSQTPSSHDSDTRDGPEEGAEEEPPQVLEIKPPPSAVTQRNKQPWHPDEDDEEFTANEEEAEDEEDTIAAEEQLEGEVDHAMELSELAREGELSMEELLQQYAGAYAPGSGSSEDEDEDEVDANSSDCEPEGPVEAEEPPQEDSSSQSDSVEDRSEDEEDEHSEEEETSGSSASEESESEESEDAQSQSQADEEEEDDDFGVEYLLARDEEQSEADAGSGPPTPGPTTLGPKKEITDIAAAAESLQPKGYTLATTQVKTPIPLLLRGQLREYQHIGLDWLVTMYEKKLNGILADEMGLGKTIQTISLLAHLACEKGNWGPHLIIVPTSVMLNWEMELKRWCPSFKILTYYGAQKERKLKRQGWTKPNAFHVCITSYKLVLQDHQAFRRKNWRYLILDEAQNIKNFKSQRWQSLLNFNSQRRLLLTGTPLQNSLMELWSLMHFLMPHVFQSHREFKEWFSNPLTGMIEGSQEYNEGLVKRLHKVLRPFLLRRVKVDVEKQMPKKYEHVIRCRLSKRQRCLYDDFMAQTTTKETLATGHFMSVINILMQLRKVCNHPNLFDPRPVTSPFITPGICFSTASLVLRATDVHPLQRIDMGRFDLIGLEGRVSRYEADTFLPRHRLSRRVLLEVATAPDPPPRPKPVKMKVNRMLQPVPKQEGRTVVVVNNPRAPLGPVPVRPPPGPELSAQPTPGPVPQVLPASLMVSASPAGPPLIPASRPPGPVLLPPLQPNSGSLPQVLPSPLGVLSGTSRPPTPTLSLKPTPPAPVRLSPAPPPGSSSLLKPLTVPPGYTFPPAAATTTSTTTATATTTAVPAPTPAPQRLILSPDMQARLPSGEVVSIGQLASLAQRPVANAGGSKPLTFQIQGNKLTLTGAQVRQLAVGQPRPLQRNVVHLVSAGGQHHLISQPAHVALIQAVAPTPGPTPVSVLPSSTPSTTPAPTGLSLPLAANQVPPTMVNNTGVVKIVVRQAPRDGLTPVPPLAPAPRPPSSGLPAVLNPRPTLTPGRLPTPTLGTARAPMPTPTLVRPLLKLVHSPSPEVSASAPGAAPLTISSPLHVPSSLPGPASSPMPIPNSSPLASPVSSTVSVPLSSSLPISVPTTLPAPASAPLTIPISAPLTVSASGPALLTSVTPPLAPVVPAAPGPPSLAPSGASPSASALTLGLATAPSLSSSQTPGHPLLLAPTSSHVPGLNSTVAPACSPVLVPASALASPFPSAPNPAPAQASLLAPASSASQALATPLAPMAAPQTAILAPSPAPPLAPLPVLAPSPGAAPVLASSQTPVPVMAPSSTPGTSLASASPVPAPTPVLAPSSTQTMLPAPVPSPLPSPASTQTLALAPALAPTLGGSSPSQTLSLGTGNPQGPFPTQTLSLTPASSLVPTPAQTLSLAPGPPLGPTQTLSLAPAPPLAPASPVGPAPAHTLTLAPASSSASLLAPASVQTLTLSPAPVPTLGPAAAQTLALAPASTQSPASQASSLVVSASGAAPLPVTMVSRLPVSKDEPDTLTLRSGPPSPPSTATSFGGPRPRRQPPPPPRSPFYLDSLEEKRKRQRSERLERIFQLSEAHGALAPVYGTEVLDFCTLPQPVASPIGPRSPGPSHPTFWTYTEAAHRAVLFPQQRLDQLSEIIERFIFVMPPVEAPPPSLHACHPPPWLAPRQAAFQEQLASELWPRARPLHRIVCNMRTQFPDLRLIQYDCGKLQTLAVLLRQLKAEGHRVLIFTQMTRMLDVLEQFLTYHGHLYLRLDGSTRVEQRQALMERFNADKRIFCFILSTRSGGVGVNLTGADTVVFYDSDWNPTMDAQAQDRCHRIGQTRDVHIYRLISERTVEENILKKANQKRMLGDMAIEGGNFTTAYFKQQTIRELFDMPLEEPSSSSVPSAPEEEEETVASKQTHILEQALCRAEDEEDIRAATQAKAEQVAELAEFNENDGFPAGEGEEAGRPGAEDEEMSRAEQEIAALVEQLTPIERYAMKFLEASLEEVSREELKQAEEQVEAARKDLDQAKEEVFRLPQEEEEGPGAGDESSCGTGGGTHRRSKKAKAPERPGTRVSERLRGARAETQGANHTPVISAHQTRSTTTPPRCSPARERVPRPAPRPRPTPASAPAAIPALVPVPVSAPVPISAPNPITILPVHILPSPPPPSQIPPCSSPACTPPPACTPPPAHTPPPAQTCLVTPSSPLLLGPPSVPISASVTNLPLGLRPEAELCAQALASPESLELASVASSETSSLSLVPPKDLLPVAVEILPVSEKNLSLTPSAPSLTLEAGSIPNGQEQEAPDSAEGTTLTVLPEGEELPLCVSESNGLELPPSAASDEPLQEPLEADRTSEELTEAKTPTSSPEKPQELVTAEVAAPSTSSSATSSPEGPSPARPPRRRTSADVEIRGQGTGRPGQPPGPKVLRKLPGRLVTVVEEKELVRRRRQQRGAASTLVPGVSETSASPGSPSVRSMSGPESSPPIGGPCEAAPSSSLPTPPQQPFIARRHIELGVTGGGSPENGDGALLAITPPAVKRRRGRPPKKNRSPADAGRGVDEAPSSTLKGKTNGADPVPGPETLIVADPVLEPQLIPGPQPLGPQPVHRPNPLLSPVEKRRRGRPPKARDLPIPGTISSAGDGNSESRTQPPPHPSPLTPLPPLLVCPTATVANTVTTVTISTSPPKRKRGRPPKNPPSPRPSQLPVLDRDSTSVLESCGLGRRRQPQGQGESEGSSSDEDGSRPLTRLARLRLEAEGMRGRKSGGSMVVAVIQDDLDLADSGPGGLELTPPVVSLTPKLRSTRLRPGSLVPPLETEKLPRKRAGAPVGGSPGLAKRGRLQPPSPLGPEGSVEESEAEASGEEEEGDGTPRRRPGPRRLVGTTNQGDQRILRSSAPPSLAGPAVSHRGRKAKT
# Chain of UniProt P12931 (P12931 whole entry, looked up): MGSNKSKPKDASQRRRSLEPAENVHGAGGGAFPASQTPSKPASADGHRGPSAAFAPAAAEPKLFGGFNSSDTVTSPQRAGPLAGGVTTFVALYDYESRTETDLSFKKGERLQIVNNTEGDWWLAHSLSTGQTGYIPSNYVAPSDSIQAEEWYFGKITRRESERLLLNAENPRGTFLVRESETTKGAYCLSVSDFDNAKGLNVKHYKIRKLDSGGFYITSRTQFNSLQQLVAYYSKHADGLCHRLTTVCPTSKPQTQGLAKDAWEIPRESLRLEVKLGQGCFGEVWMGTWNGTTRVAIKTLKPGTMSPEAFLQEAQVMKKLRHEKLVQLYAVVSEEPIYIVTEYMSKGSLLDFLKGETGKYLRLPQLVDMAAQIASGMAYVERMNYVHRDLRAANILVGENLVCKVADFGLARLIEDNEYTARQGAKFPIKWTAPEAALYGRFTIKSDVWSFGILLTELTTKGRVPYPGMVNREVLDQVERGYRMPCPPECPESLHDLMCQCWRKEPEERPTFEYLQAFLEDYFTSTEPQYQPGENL
# Chain of UniProt Q9BWG4 (Q9BWG4 whole entry, looked up): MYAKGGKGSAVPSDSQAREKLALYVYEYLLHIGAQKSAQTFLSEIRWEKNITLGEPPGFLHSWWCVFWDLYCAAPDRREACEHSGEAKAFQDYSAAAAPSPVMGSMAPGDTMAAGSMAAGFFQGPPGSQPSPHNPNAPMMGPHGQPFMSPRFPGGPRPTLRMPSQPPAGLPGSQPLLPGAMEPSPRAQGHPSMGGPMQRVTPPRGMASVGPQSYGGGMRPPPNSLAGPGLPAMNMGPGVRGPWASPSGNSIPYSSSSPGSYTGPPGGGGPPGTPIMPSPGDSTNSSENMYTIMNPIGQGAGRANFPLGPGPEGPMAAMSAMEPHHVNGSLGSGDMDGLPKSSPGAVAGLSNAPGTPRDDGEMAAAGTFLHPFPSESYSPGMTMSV
row,Target,log2 fold change
1,SYNE2 isoform 2 (UniProt Q8WXH0),0.071 (inactive)
2,TBK1 (UniProt Q9UHD2),-0.014 (inactive)
3,TANGO6 (UniProt Q9C0B7),0.116 (inactive)
4,SLC38A7 (UniProt Q9NVC3),-0.177 (inactive)
5,TENT5C (UniProt Q5VWP2),0.004 (inactive)
6,SRXN1 (UniProt Q9BYN0),0.209 (inactive)
7,SLC29A3 (UniProt Q9BZD2),0.092 (inactive)
8,SMARCE1 (UniProt Q969G3),0.018 (inactive)
9,SRC isoform 2 (UniProt P12931),-0.108 (inactive)
10,SRFBP1 (UniProt Q8NEF9),0.084 (inactive)
11,SLC39A11 (UniProt Q8N1S5),-0.164 (inactive)
12,TBC1D15 isoform 3 (UniProt Q8TC07),-0.011 (inactive)
13,TM7SF3 (UniProt Q9NS93),-0.082 (inactive)
14,SNX15 (UniProt Q9NRS6),0.045 (inactive)
15,SPPL2B (UniProt Q8TCT7),-0.031 (inactive)
16,SMIM20 isoform 2 (UniProt Q8N5G0),-0.013 (inactive)
17,SLC35F6 (UniProt Q8N357),-0.05 (inactive)
18,TEX264 (UniProt Q9Y6I9),-0.077 (inactive)

row,Target,log2 fold change
1,SPCS2 (UniProt Q15005),-0.026 (inactive)
2,TJP1 (UniProt Q07157),0.045 (inactive)
3,TACC2 (UniProt O95359),-0.041 (inactive)
4,SSBP4 (UniProt Q9BWG4),0.038 (inactive)
5,SNRPB2 (UniProt P08579),-0.11 (inactive)
6,STK26 (UniProt Q9P289),-0.049 (inactive)
7,SP100 isoform 4 (UniProt P23497),-0.015 (inactive)
8,STARD3NL (UniProt O95772),-0.05 (inactive)
9,SNX5 (UniProt Q9Y5X3),-0.013 (inactive)
10,TMBIM6 isoform 2 (UniProt P55061),0.062 (inactive)
11,TARS2 (UniProt Q9BW92),-0.357 (active)
12,SPTBN1 (UniProt Q01082),0.042 (inactive)
13,SLC35A1 (UniProt P78382),-0.038 (inactive)
14,SLC38A2 (UniProt Q96QD8),-0.043 (inactive)
15,TAOK2 (UniProt Q9UL54),-0.003 (inactive)
16,SUN1 isoform 9 (UniProt O94901),-0.048 (inactive)
17,SRCAP (UniProt Q6ZRS2),-0.486 (active)
18,TBP (UniProt P20226),-0.014 (inactive)

# Compound: CNC(=O)C1=CC=CC=C1NC2=NC(=NC=C2Cl)NC3=C(C=C(C=C3)N4CCOCC4)OC
# Assay: as above
# Procedure, shortened: as §1
row,Target,log2 fold change
1,SYNE2 isoform 2 (UniProt Q8WXH0),-0.109 (inactive)
2,TBK1 (UniProt Q9UHD2),0.536 (active)
3,TANGO6 (UniProt Q9C0B7),-0.077 (inactive)
4,SLC38A7 (UniProt Q9NVC3),-0.052 (inactive)
5,TENT5C (UniProt Q5VWP2),-0.133 (inactive)
6,SLC29A3 (UniProt Q9BZD2),0.105 (inactive)
7,SMARCE1 (UniProt Q969G3),-0.032 (inactive)
8,SRC isoform 2 (UniProt P12931),-0.069 (inactive)
9,SRFBP1 (UniProt Q8NEF9),0.052 (inactive)
10,SLC39A11 (UniProt Q8N1S5),-0.223 (inactive)
11,TBC1D15 isoform 3 (UniProt Q8TC07),-0.014 (inactive)
12,TM7SF3 (UniProt Q9NS93),0.039 (inactive)
13,SPPL2B (UniProt Q8TCT7),0.026 (inactive)
14,SMIM20 isoform 2 (UniProt Q8N5G0),0.018 (inactive)
15,SRSF9 (UniProt Q13242),-0.145 (inactive)
16,SLC35F6 (UniProt Q8N357),-0.025 (inactive)
17,TBC1D20 isoform 3 (UniProt Q96BZ9),0.004 (inactive)
18,TEX264 (UniProt Q9Y6I9),0.13 (inactive)

row,Target,log2 fold change
1,SPCS2 (UniProt Q15005),0.062 (inactive)
2,TJP1 (UniProt Q07157),-0.099 (inactive)
3,TACC2 (UniProt O95359),0.075 (inactive)
4,SSBP4 (UniProt Q9BWG4),-0.184 (inactive)
5,SNRPB2 (UniProt P08579),0.02 (inactive)
6,STK26 (UniProt Q9P289),-0.057 (inactive)
7,SP100 isoform 4 (UniProt P23497),0.018 (inactive)
8,STARD3NL (UniProt O95772),0.013 (inactive)
9,SNX5 (UniProt Q9Y5X3),-0.117 (inactive)
10,TMBIM6 isoform 2 (UniProt P55061),-0.004 (inactive)
11,TARS2 (UniProt Q9BW92),0.03 (inactive)
12,SPTBN1 (UniProt Q01082),0.048 (inactive)
13,SLC35A1 (UniProt P78382),-0.016 (inactive)
14,SLC38A2 (UniProt Q96QD8),0.004 (inactive)
15,TAOK2 (UniProt Q9UL54),0.244 (inactive)
16,SUN1 isoform 9 (UniProt O94901),-0.108 (inactive)
17,SRCAP (UniProt Q6ZRS2),-0.069 (inactive)
